Substitutions are numbered along the chain they refer to; changes in the protein carry UniProt numbers. Over roughly 16,000 sequences, “ka relative to ugcaugu” has its median near 0.096; the highest 2% begin near 0.35. This is one part of a sample in which the highest values are shown more often than they occur.

Sequences and labels used below:
T1: RBFOX1 RRM RbFoxmut (Fox-RRM*) (Homo sapiens, UniProt Q9NWB1 109-208, R118D;E147R;N151S;E152T)
T1 sequence: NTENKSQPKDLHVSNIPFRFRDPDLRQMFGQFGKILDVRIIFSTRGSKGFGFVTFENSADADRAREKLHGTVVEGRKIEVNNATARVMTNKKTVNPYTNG

B1: ACUUGAG (DNA:RNA)
RNA: GGGAGACCGGAAUUCAGAUUGUCCACUUGAGUUAAAUCCCGUCGUAGCCACCA
DNA 1: CAATCTGAATTCCGGTCTCCC
DNA 2: TGGTGGCTACGACGGGATT
B2: AGGGUAC (DNA:RNA)
RNA: B1 RNA with C26G, U27G, U28G, G29U, G31C
DNA 1: CAATCTGAATTCCGGTCTCCC
DNA 2: TGGTGGCTACGACGGGATT
B3: UUAACCU (DNA:RNA)
RNA: GGGAGACCGGAAUUCAGAUUGUCCUUAACCUUUAAAUCCCGUCGUAGCCACCA
DNA 1: CAATCTGAATTCCGGTCTCCC
DNA 2: TGGTGGCTACGACGGGATT
B4: UCCAUCA (DNA:RNA)
RNA: B3 RNA with U26C, A27C, C29U, U31A
DNA 1: CAATCTGAATTCCGGTCTCCC
DNA 2: TGGTGGCTACGACGGGATT
B5: GGCAGCU (DNA:RNA)
RNA: B3 RNA with U25G, U26G, A27C, C29G
DNA 1: CAATCTGAATTCCGGTCTCCC
DNA 2: TGGTGGCTACGACGGGATT
B6: GUCGAGC (DNA:RNA)
RNA: B3 RNA with U25G, A27C, A28G, C29A, C30G, U31C
DNA 1: CAATCTGAATTCCGGTCTCCC
DNA 2: TGGTGGCTACGACGGGATT
B7: GCAUGGC (DNA:RNA)
RNA: B1 RNA with A25G, U27A, A30G, G31C
DNA 1: CAATCTGAATTCCGGTCTCCC
DNA 2: TGGTGGCTACGACGGGATT
B8: GCAUGGA (DNA:RNA)
RNA: B1 RNA with A25G, U27A, A30G, G31A
DNA 1: CAATCTGAATTCCGGTCTCCC
DNA 2: TGGTGGCTACGACGGGATT
B9: GCAAUGG (DNA:RNA)
RNA: B1 RNA with A25G, U27A, U28A, G29U, A30G
DNA 1: CAATCTGAATTCCGGTCTCCC
DNA 2: TGGTGGCTACGACGGGATT
B10: GGCAUGG (DNA:RNA)
RNA: B1 RNA with A25G, C26G, U27C, U28A, G29U, A30G
DNA 1: CAATCTGAATTCCGGTCTCCC
DNA 2: TGGTGGCTACGACGGGATT
B11: GCAUAGC (DNA:RNA)
RNA: B1 RNA with A25G, U27A, G29A, A30G, G31C
DNA 1: CAATCTGAATTCCGGTCTCCC
DNA 2: TGGTGGCTACGACGGGATT
B12: GCAUUGG (DNA:RNA)
RNA: B1 RNA with A25G, U27A, G29U, A30G
DNA 1: CAATCTGAATTCCGGTCTCCC
DNA 2: TGGTGGCTACGACGGGATT
B13: GUCAUGG (DNA:RNA)
RNA: B3 RNA with U25G, A27C, C29U, C30G, U31G
DNA 1: CAATCTGAATTCCGGTCTCCC
DNA 2: TGGTGGCTACGACGGGATT
B14: GCCAUGG (DNA:RNA)
RNA: B1 RNA with A25G, U27C, U28A, G29U, A30G
DNA 1: CAATCTGAATTCCGGTCTCCC
DNA 2: TGGTGGCTACGACGGGATT
B15: GCAUGGU (DNA:RNA)
RNA: B1 RNA with A25G, U27A, A30G, G31U
DNA 1: CAATCTGAATTCCGGTCTCCC
DNA 2: TGGTGGCTACGACGGGATT
B16: GCAUGGG (DNA:RNA)
RNA: B1 RNA with A25G, U27A, A30G
DNA 1: CAATCTGAATTCCGGTCTCCC
DNA 2: TGGTGGCTACGACGGGATT
B17: CCAUGGU (DNA:RNA)
RNA: B1 RNA with A25C, U27A, A30G, G31U
DNA 1: CAATCTGAATTCCGGTCTCCC
DNA 2: TGGTGGCTACGACGGGATT
B18: CGCAUGG (DNA:RNA)
RNA: B1 RNA with A25C, C26G, U27C, U28A, G29U, A30G
DNA 1: CAATCTGAATTCCGGTCTCCC
DNA 2: TGGTGGCTACGACGGGATT
B19: UGGUGUC (DNA:RNA)
RNA: B1 RNA with A25U, C26G, U27G, A30U, G31C
DNA 1: CAATCTGAATTCCGGTCTCCC
DNA 2: TGGTGGCTACGACGGGATT
B20: AAUUGGG (DNA:RNA)
RNA: B1 RNA with C26A, A30G
DNA 1: CAATCTGAATTCCGGTCTCCC
DNA 2: TGGTGGCTACGACGGGATT
B21: UGUUGGC (DNA:RNA)
RNA: B1 RNA with A25U, C26G, A30G, G31C
DNA 1: CAATCTGAATTCCGGTCTCCC
DNA 2: TGGTGGCTACGACGGGATT
B22: GUUAACC (DNA:RNA)
RNA: B3 RNA with U25G, A27U, C29A, U31C
DNA 1: CAATCTGAATTCCGGTCTCCC
DNA 2: TGGTGGCTACGACGGGATT
B23: UUCCCAG (DNA:RNA)
RNA: B3 RNA with A27C, A28C, C30A, U31G
DNA 1: CAATCTGAATTCCGGTCTCCC
DNA 2: TGGTGGCTACGACGGGATT
B24: GUUACAG (DNA:RNA)
RNA: B1 RNA with A25G, C26U, U28A, G29C
DNA 1: CAATCTGAATTCCGGTCTCCC
DNA 2: TGGTGGCTACGACGGGATT
B25: GUCCAGG (DNA:RNA)
RNA: B1 RNA with A25G, C26U, U27C, U28C, G29A, A30G
DNA 1: CAATCTGAATTCCGGTCTCCC
DNA 2: TGGTGGCTACGACGGGATT
B26: AGGUUGU (DNA:RNA)
RNA: B1 RNA with C26G, U27G, G29U, A30G, G31U
DNA 1: CAATCTGAATTCCGGTCTCCC
DNA 2: TGGTGGCTACGACGGGATT
B27: GUUCAGG (DNA:RNA)
RNA: B1 RNA with A25G, C26U, U28C, G29A, A30G
DNA 1: CAATCTGAATTCCGGTCTCCC
DNA 2: TGGTGGCTACGACGGGATT
B28: AGGUUUG (DNA:RNA)
RNA: B1 RNA with C26G, U27G, G29U, A30U
DNA 1: CAATCTGAATTCCGGTCTCCC
DNA 2: TGGTGGCTACGACGGGATT
B29: AGGUUCG (DNA:RNA)
RNA: B1 RNA with C26G, U27G, G29U, A30C
DNA 1: CAATCTGAATTCCGGTCTCCC
DNA 2: TGGTGGCTACGACGGGATT
B30: ACCAGGU (DNA:RNA)
RNA: B1 RNA with U27C, U28A, A30G, G31U
DNA 1: CAATCTGAATTCCGGTCTCCC
DNA 2: TGGTGGCTACGACGGGATT
B31: AGCGAUU (DNA:RNA)
RNA: B1 RNA with C26G, U27C, U28G, G29A, A30U, G31U
DNA 1: CAATCTGAATTCCGGTCTCCC
DNA 2: TGGTGGCTACGACGGGATT

The target of this experiment is T1, RBFOX1 RRM RbFoxmut (Fox-RRM*). The experiment can be described thus: EMSA; HiTS-Eq, 1 nM pool, 10 min; buffer printed only for the single-RNA assays: 10 mM Tris pH 7.5, 150 mM NaCl, 3.4 mM EDTA, 0.001% NP-40, 30 C. The following applies: tags: His6 N-terminal (pET28a); label: 5' 32P. In short, it runs like this:
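Purified RbFox RRM (wild type or mutant) was equilibrated for 10 min in 50 µL with 1 nM of a 5′-radiolabelled pool of RNA with 7 randomized nucleotides, its flanks annealed to DNA oligonucleotides, across increasing protein concentrations. Free RNA was separated by 8% native PAGE, excised, reverse-transcribed, PCR-barcoded and sequenced on an Illumina HiSeq 2500. Relative association constants came from read-count changes of each variant against the control reaction, normalised to the cognate motif.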
(In general: A gel shift assay detects complexes by their altered migration in electrophoresis.)
For the molecule B1, the binding signal was 0.13 KA relative to UGCAUGU.
The value for B2 was 0.106 KA relative to UGCAUGU.
The value for B3 was 0.0822 KA relative to UGCAUGU.
To B4 belongs 0.0673 KA relative to UGCAUGU; to B5, 0.0642 KA relative to UGCAUGU; to B6, 0.0952 KA relative to UGCAUGU.
As to B7, the binding signal was 0.497 KA relative to UGCAUGU.
To B8 belongs 0.23 KA relative to UGCAUGU; to B9, 0.0714 KA relative to UGCAUGU.
To B10 belongs 0.524 KA relative to UGCAUGU.
The value for B11 was 0.126 KA relative to UGCAUGU.
As for B12, the binding signal was 0.179 KA relative to UGCAUGU.
The value for B13 was 0.154 KA relative to UGCAUGU; that for B14 was 0.12 KA relative to UGCAUGU; that for B15 was 0.753 KA relative to UGCAUGU.
The value for B16 was 0.322 KA relative to UGCAUGU; that for B17 was 0.125 KA relative to UGCAUGU; that for B18 was 0.804 KA relative to UGCAUGU.
On to B19, for which the binding signal is 0.281 KA relative to UGCAUGU.
To B20 belongs 0.0731 KA relative to UGCAUGU; to B21, 0.0854 KA relative to UGCAUGU.
B22: the binding signal is 0.0736 KA relative to UGCAUGU.
Regarding B23, the binding signal was 0.103 KA relative to UGCAUGU.
To B24 belongs 0.114 KA relative to UGCAUGU; to B25, 0.0991 KA relative to UGCAUGU.
With B26, the binding signal is 0.332 KA relative to UGCAUGU.
The value for B27 was 0.0776 KA relative to UGCAUGU; that for B28 was 0.525 KA relative to UGCAUGU.
To B29 belongs 0.357 KA relative to UGCAUGU; to B30, 0.11 KA relative to UGCAUGU; to B31, 0.072 KA relative to UGCAUGU.
